Assay outcomes deposited in PubChem BioAssay by National Center for Advancing Translational Sciences (NCATS).
This is a sample that favours compounds with a hit; in the whole collection about 18% have one here.
DT40 TDP1 no CPT: qHTS for Inhibitors of human tyrosyl-DNA phosphodiesterase 1 (TDP1): qHTS in cells in absence of CPT. Potency, µM (series often up to 46.2 µM), for the others: at the top dose activity change, negative = growth inhibition, most hits filed as inhibitors. actives 15% (n = 420,000). DT40 Tdp1-/- hTDP1 cells, no CPT, ATP luminescence, 48 h; also: potency is read from the fitted curve at half-maximal effect; % is scaled to controls: 0 for no effect and ±100 for the full control effect; nearly all actives have a fitted effect of over 55% in size
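Chicken DT40 Tdp1-/- cells stably complemented with human TDP1 were seeded at 400 cells/well with DMSO in place of 20 nM camptothecin. After compound pinning, cells grew at least 48 hr at 37 °C; viability read by CellTiter-Glo luminescence.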
TDP1 inh: blocks human tyrosyl-DNA phosphodiesterase 1; actives 0.28% (n = 350,000); Q9NUW8; Potency, µM (highest dose often 130 µM), inactives show top-dose activity change, negative = inhibition, usual class: inhibitors; recombinant TDP1, AlphaScreen DNA substrate cleavage; also: potency is read from the fitted curve at half-maximal effect; % is scaled to controls: 0 for no effect and ±100 for the full control effect; nearly all actives have a fitted effect of over 40% in size
Target sequence (Q9NUW8 whole entry, looked up): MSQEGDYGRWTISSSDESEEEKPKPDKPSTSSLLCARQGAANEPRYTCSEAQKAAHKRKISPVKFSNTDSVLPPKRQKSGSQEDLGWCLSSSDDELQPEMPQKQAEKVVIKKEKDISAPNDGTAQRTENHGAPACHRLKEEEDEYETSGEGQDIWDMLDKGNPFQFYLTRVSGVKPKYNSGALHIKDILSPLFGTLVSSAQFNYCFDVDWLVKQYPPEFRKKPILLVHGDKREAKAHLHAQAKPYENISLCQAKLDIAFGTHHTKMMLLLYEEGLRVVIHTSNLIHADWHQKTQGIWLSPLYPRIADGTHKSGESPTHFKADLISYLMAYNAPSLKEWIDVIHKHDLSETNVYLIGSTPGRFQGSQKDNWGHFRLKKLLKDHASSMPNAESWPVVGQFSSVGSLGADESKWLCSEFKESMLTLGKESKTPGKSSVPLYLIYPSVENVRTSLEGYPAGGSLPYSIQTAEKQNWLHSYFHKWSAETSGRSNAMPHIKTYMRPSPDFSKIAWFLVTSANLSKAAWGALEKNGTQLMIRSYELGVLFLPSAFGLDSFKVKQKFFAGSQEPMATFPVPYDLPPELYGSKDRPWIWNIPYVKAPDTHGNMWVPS
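Enzyme-compound mixtures sat 15 min at room temperature, followed by a 5 min reaction with 15 nM final substrate and 10 min with AlphaScreen beads. Recombinant human Tdp1 was used at 1 nM final.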
HepG2 viability: kills HepG2 cells in TGF-b inhibitor counter-screen. HepG2 CAGA-GFP viability, ATP luminescence, 18 h. AID 588856. actives 0.76% (n = 410,000). Potency, µM (series often up to 46.1 µM), without a hit: at the highest dose activity change, negative = cytotoxicity, most hits filed as cytotoxic; also: potency is read from the fitted curve at half-maximal effect
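HepG2 CAGA-GFP cells (1000/well, DMEM with 1% FBS) received compound, then TGF-beta at 500 pg/mL final, and were incubated 18 hours at 37 degrees C. Viability was read by CellTiter-Glo luminescence. Media-only wells were set as complete cell-killing and DMSO as no toxicity.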
IL1B secr inh: inflammasome signaling inhibition, IL-1 beta readout. actives 4.7% (n = 360,000). THP-1 LPS/ATP IL-1B secretion, AlphaLISA, 16 h; stronger effect = lower value. activity change, % at 57.5 µM. AID 743279; in the data active = activity change below about -50%; inconclusive = mostly about -30% to -49%; also: % is scaled to controls: 0 for no effect and ±100 for the full control effect
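Secreted IL-1B measured by AlphaLISA bead assay after 16 h compound exposure of THP-1 cells; compounds (final up to 57.5 uM) added 1 h before LPS (250 ng/mL) and ATP (1.25 mM) stimulation; lower signal means less secretion.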
DT40 TDP1 CPT: growth inhibition of DT40 Tdp1-/-;hTDP1 cells with camptothecin (screen for TDP1 inhibitors) | chicken DT40 Tdp1-/-;hTDP1 cells + 20 nM CPT, ATP luminescence, 48 h | Potency, µM (titrated, usually from 46.2 µM), inactives show at the highest dose activity change, negative = growth inhibition, hits mostly inhibitors | actives 12% (n = 420,000); also: potency is read from the fitted curve at half-maximal effect; % is scaled to controls: 0 for no effect and ±100 for the full control effect; nearly all actives have a fitted effect of over 55% in size
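Chicken DT40 Tdp1-/- cells stably complemented with human TDP1 were seeded at 400 cells/well in medium containing 20 nM camptothecin, exposed to pin-transferred compounds, and grown at 37 °C for at least 48 hr. Viability was read as ATP luminescence.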
TGFb inhibitor: blocks TGF-b signaling | HepG2 CAGA-GFP TGF-b/SMAD3 reporter, GFP fluorescence, 18 h; TGF-beta stimulated, 500 pg/mL final | Potency, µM (top dose mostly 46.1 µM), inactives show at the top dose activity, negative = inhibition, usual class: inhibitors | actives 1.2% (n = 410,000) | AID 588855; also: potency is read from the fitted curve at half-maximal effect; % is scaled to controls: 0 for no effect and ±100 for the full control effect; nearly all actives have a fitted effect of over 65% in size
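Using HEPG2 CAGA-GFP reporter cells at 1000 cells/well, we pinned test compounds, stimulated with recombinant TGF-beta (500 pg/mL final) and measured total well GFP after 18 h.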
* marks the source's active call; other numbers are inactive results; ? = inconclusive; nt = no result given; [ ] = remark or other dose. Unless noted, calls follow the shape of the dose curve; as a rule, active = well fitted curve in the direction sought with a large enough effect; inconclusive = small, poorly fitted or top-dose-only effect, or another doubt; inactive = no such curve, though single readings can be large; an effect the other way counts as inactive or inconclusive.

SMILES	DT40 TDP1 no CPT	TDP1 inh	HepG2 viability	IL1B secr inh	DT40 TDP1 CPT	TGFb inhibitor
COc1cccc(C(C(=O)NC2CCCC2)N(C(=O)c2ccco2)c2ccc(NC(C)=O)cc2)c1OC (stereo not drawn)	-30%	nt	-10%	-12	-20%	-1%
ONC(=Nc1ccccc1)c1ccc(Cl)cc1	1%	-4%	-18%	-25	-9%	?
COc1ccc(N2C(=O)[C@@H]3C[C@H]2CN3Cc2cccn2-c2nccs2)cc1Cl	?	nt	nt	nt	7%	nt
COC(=O)[C@@]1(Cc2ccc(F)cc2)[C@H]2c3cc(C(=O)N4CCCC4)n(CCF)c3C[C@H]2CN1C(=O)c1ccccc1	23µM*	-7%	nt	?	23µM*	nt
O=C(/C=C/c1ccco1)OCc1nnc(-c2ccccc2)o1	-22%	25µM*	-21%	17	-10%	?
COc1ccc(-c2ccc(/C=N/NC(=O)c3cccnc3)o2)c([N+](=O)[O-])c1	16µM*	nt	-2%	-8	?	3%
COCCNC(=O)c1cc2c(-c3ccc(Cl)cc3)nn(C)c2s1	?	0%	-9%	-12	?	-4%
COc1cccc(CNC(=O)c2ccc(Cl)c(NC3=NC4CS(=O)(=O)CC4S3)c2)c1 (stereo not drawn)	18%	3%	0%	-4	-1%	3%
Cc1ccc(C(=O)C[n+]2ccc3ccccc3c2)cc1	15µM*	2%	-9%	20	?	-1%
Cc1cn2c(=O)cc(COC(=O)c3ccccc3F)nc2s1	-1%	2%	0%	nt	0%	-17%
CC(=O)Nc1ccc(S(=O)(=O)NC2C3(C)CCC(C3)C2(C)C)cc1 (stereo not drawn)	5%	nt	-4%	11	-22%	0%
CC(C)C[C@@H](COCc1ccc(Cl)cc1)N1CCN(C(=O)c2ccc(C(F)(F)F)cc2)CCC1=O	21µM*	nt	nt	?	?	nt
Cc1cc(C)n(CCC(=O)N/N=C/c2c(O)ccc3ccccc23)n1	4.6µM*	-4%	-34%	106	5.8µM*	?
COC(=O)C1=CN(c2ccc(OC)cc2)C(N)=C(C#N)C1c1cccc2ccccc12 (stereo not drawn)	5.2µM*	nt	nt	16	5.8µM*	nt
c1ccc(C2CCC(N3CCN(c4ccccc4)CC3)CC2)cc1 (stereo not drawn)	?	nt	5%	-18	?	-11%
COC(=O)c1cn(C(=O)c2ccc(OC)c(OC)c2)c2ccccc12	?	nt	6%	8	?	16%
CC(C)c1ccc(NC(=O)C2Cc3c(-c4ccc5c(c4)OCO5)ccnc3O2)cc1 (stereo not drawn)	15µM*	nt	-6%	-58*	?	27%
Cc1nc(N)c(C#N)c(-c2ccc3c(c2)OCO3)c1C	10%	nt	10%	17	-22%	3%
COc1ccc(NC(=O)N2CCOc3ccc(Cl)cc32)cc1	-23%	4%	-9%	nt	-3%	-16%
CCN1C(=O)[C@H]2[C@@H](c3ccc(C)cc3)N[C@]3(CCCN(Cc4ccc(OC)cc4)C3=O)[C@H]2C1=O	?	nt	-25%	12	?	-6%
NC(=O)COC(=O)c1ccc(S(=O)(=O)NCc2ccco2)cc1	-23%	16µM*	0%	-7	-7%	8%
Cc1ccc2[nH]c(=O)c(CN(CCCN3CCOCC3)Cc3nnnn3C3CCCC3)cc2c1	-18%	1%	-23%	-4	?	5%
